Reference: PubChem BioAssay (NCATS)
Records with an inconclusive call do not appear. A call without a number means that no potency is given here. A number with no mark means an inactive call. Active and inactive are the calls of the source. Calls follow the shape of the dose curve; as a rule, active = well fitted curve in the direction sought with a large enough effect; inconclusive = small, poorly fitted or top-dose-only effect, or another doubt; inactive = no such curve, though single readings can be large; an effect the other way counts as inactive or inconclusive.

Legend:
CRL-7250 = normal cell line; test: Cytotoxic Profiling of Annotated Libraries Using Quantitative High-Throughput Screening (AID 1296008); conditions: Five cell lines viability, CellTiter-Glo ATP luminescence, 48-72 h; max response: active compounds read low; also: nearly all actives have a fitted effect of over 60% in size; also: potency is read from the fitted curve at half-maximal effect
In short: (§1)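 Cells exposed to compounds for 48 or 72 hr at 37 degrees Celsius. Viability read as ATP-coupled luminescence with CellTiter-Glo after 10 min at room temperature.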

HEK293 = test: as above; conditions: Five cell lines viability, CellTiter-Glo ATP luminescence, 48-72 h; max response: active compounds read low
In short: as §1

HaCat [1] = test: as above; conditions: Five cell lines viability, CellTiter-Glo ATP luminescence, 48-72 h; max response: active compounds read low
In short: as §1

KB-3-1 = test: as above; conditions: Five cell lines viability, CellTiter-Glo ATP luminescence, 48-72 h; max response: active compounds read low
In short: as §1

NIH3T3 [2] = test: as above; conditions: Five cell lines viability, CellTiter-Glo ATP luminescence, 48-72 h; max response: active compounds read low
In short: as §1

MCC-13 = test: qHTS assay to identify novel small-molecules to repurpose for Merkel cell carcinoma treatment (AID 1296009); conditions: MCC and control cell lines, CellTiter-Glo viability, 72 h; series mostly up to 46 µM; also: nearly all actives have a fitted effect of over 60% in size
In short: (§2)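 Cells were incubated with compound for 72 hr at 37 degree celsius before CellTiter-Glo addition. Luminescence was normalized with no-cell wells as full cytotoxicity and DMSO as baseline.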

MCC-26 = test: as above; conditions: MCC and control cell lines, CellTiter-Glo viability, 72 h; series mostly up to 46 µM
In short: as §2

MKL-1 = test: as above; conditions: MCC and control cell lines, CellTiter-Glo viability, 72 h; series mostly up to 46 µM
In short: as §2

MKL-2 = test: as above; conditions: MCC and control cell lines, CellTiter-Glo viability, 72 h; series mostly up to 46 µM
In short: as §2

UISO = test: as above; conditions: MCC and control cell lines, CellTiter-Glo viability, 72 h; series mostly up to 46 µM
In short: as §2

WaGa = test: as above; conditions: MCC and control cell lines, CellTiter-Glo viability, 72 h; series mostly up to 46 µM
In short: as §2

C33A = test: Primary qHTS to identify gynecologic anti-cancer compounds using libraries of approved drugs and bioactive compounds (AID 1345084); conditions: Gynecologic cancer cell panel viability, ATPlite luminescence, 48 h; series mostly up to 57.5 µM; also: nearly all actives have a fitted effect of over 55% in size
In short: (§3)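 Five-point cytotoxicity, 48 h drug exposure at 37 C, 5% CO2, on cells seeded 16 h beforehand. ATP content read by ATPlite luminescence.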

CAOV3 = test: as above; conditions: Gynecologic cancer cell panel viability, ATPlite luminescence, 48 h; series mostly up to 57.5 µM
In short: as §3

CASKI = test: as above; conditions: Gynecologic cancer cell panel viability, ATPlite luminescence, 48 h; series mostly up to 57.5 µM
In short: as §3

Es-2 = test: as above; conditions: Gynecologic cancer cell panel viability, ATPlite luminescence, 48 h; series mostly up to 57.5 µM
In short: as §3

HeLa = test: as above; conditions: Gynecologic cancer cell panel viability, ATPlite luminescence, 48 h; series mostly up to 57.5 µM
In short: as §3

W2 = test: qHTS profiling for inhibitors of Plasmodium falciparum proliferation (AID 504749); also: nearly all actives have a fitted effect of over 60% in size; also: potency is read from the fitted curve at half-maximal effect; conditions: P. falciparum in erythrocytes, SYBR Green DNA, 72 h; series mostly up to 28.7 µM
In short: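 Readout was DNA-dye fluorescence from lysed cultures, ex 485/em 535 nm. Parasitized red cells had grown 72 h with compound; data scaled between 0.29 uM artemisinin and DMSO wells and corrected using vehicle-only plates.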

HACAT [3] = test: qHTS assay to identify novel small-molecules to repurpose for Merkel cell carcinoma treatment (AID 1296009); conditions: MCC and control cell lines, CellTiter-Glo viability, 72 h; at 44.8 µM (top of the series) unless noted; also: nearly all actives have a fitted effect of over 60% in size
In short: as §2

HEK293T = test: as above; conditions: MCC and control cell lines, CellTiter-Glo viability, 72 h; at 44.8 µM (top of the series) unless noted
In short: as §2

NIH3T3 [4] = test: as above; conditions: MCC and control cell lines, CellTiter-Glo viability, 72 h; at 44.8 µM (top of the series)
In short: as §2

CN(C)CCC[C@@]1(c2ccc(F)cc2)OCc2cc(C#N)ccc21
max response (CRL-7250): -3.32%
max response (HEK293): -9.91%
max response (HaCat [1]): -13.9%
max response (KB-3-1): -13.4%
max response (NIH3T3 [2]): 0.771%
Potency (MCC-13): inactive
Potency (MCC-26): inactive
Potency (MKL-1): inactive
Potency (MKL-2): inactive
Potency (UISO): inactive
Potency (WaGa): inactive
Potency (C33A): inactive
Potency (CAOV3): inactive
Potency (CASKI): inactive
Potency (Es-2): inactive
Potency (HeLa): inactive

CCN(CC)CCOc1ccccc1C(=O)CCc1ccccc1
Potency (W2): 2.13 µM (active)
max response (CRL-7250): -0.916%
Potency (HEK293): 11.9 µM (active)
outcome (HaCat [1]): inactive
max response (KB-3-1): -2.43%
max response (NIH3T3 [2]): -3.4%
outcome (HACAT [3]): inactive
Potency (MCC-13): inactive
Potency (MKL-1): inactive
Potency (MKL-2): inactive
Potency (UISO): inactive
Potency (C33A): inactive
Potency (CASKI): inactive
Potency (Es-2): inactive
Potency (HeLa): inactive

CC(C(=O)O)c1cccc(Oc2ccccc2)c1 (configuration not stated)
max response (CRL-7250): -6.67%
max response (HEK293): -4.21%
max response (HaCat [1]): -15.2%
max response (KB-3-1): -5.06%
max response (NIH3T3 [2]): -0.596%
Potency (MCC-13): inactive
Potency (MCC-26): inactive
Potency (MKL-1): inactive
Potency (MKL-2): inactive
Potency (UISO): inactive
Potency (WaGa): inactive
Potency (C33A): inactive
Potency (CAOV3): inactive
Potency (CASKI): inactive
Potency (Es-2): inactive
Potency (HeLa): inactive

CCCCN=C(N)N=C(N)N
Potency (W2): inactive
max response (CRL-7250): 1.78%
outcome (HEK293): inactive
max response (HaCat [1]): 2.62%
max response (KB-3-1): 1.99%
max response (NIH3T3 [2]): -1.41%
outcome (HEK293T): inactive
Potency (MCC-13): inactive
Potency (MCC-26): inactive
Potency (MKL-1): inactive
Potency (MKL-2): inactive
Potency (UISO): inactive
Potency (C33A): inactive
Potency (CASKI): inactive
Potency (Es-2): inactive
Potency (HeLa): inactive

COc1ccc(C(=O)c2ccccc2O)c(O)c1
outcome (CRL-7250): inactive
max response (HEK293): -10.9%
max response (HaCat [1]): 4.59%
max response (KB-3-1): -2.05%
max response (NIH3T3 [2]): 1.03%
Potency (MCC-13): inactive
Potency (MCC-26): inactive
Potency (MKL-1): inactive
Potency (MKL-2): inactive
Potency (UISO): inactive
Potency (WaGa): inactive
Potency (C33A): inactive
Potency (CAOV3): inactive
Potency (CASKI): inactive
Potency (Es-2): inactive
Potency (HeLa): inactive

COc1cc(N)c(Cl)cc1C(=O)NC1CCN(Cc2ccccc2)CC1
outcome (CRL-7250): inactive
max response (HEK293): -8.36%
max response (HaCat [1]): 1.83%
max response (KB-3-1): 3.83%
max response (NIH3T3 [2]): -4.33%
Potency (MCC-13): inactive
Potency (MCC-26): inactive
Potency (MKL-1): inactive
Potency (MKL-2): inactive
Potency (UISO): inactive
Potency (WaGa): inactive
Potency (C33A): inactive
Potency (CAOV3): inactive
Potency (CASKI): inactive
Potency (Es-2): inactive
Potency (HeLa): inactive

Nc1nc(-c2ccccc2)c(Br)c(=O)[nH]1
Potency (W2): inactive
max response (CRL-7250): -18.3%
max response (HEK293): -28.5%
max response (HaCat [1]): -7.63%
max response (KB-3-1): 4.06%
max response (NIH3T3 [2]): -18.4%
Potency (MCC-13): inactive
Potency (MCC-26): inactive
Potency (MKL-1): inactive
Potency (MKL-2): inactive
Potency (UISO): inactive
Potency (WaGa): inactive
Potency (C33A): inactive
Potency (CAOV3): inactive
Potency (CASKI): inactive
Potency (Es-2): inactive
Potency (HeLa): inactive

CCN1CCN(C(=O)N[C@@H](C(=O)N[C@@H]2C(=O)N3C(C(=O)O)=C(CSc4nnnn4C)CS[C@H]23)c2ccc(O)cc2)C(=O)C1=O
max response (CRL-7250): 3.23%
max response (HEK293): -4.75%
max response (HaCat [1]): -2.57%
max response (KB-3-1): -4.94%
max response (NIH3T3 [2]): -3.36%
Potency (MCC-13): inactive
Potency (MCC-26): inactive
Potency (MKL-1): inactive
Potency (MKL-2): inactive
Potency (UISO): inactive
Potency (WaGa): inactive
Potency (C33A): inactive
Potency (CAOV3): inactive
Potency (CASKI): inactive
Potency (Es-2): inactive
Potency (HeLa): inactive

CC1(COc2ccc(CC3SC(=O)NC3=O)cc2)CCCCC1 (configuration not stated)
Potency (W2): inactive
outcome (CRL-7250): inactive
max response (HEK293): 0.676%
outcome (HaCat [1]): inactive
max response (KB-3-1): -1.45%
outcome (NIH3T3 [2]): inactive
outcome (HACAT [3]): inactive
Potency (MCC-13): inactive
Potency (MCC-26): inactive
Potency (MKL-1): inactive
Potency (MKL-2): inactive
outcome (NIH3T3 [4]): inactive
Potency (C33A): inactive
Potency (CAOV3): inactive
Potency (CASKI): inactive
Potency (Es-2): inactive
Potency (HeLa): inactive

CCC(CC)(CC(=O)Nc1cccc(/C=C/c2nc(C3CCC3)cs2)c1)C(=O)O
Potency (W2): inactive
max response (CRL-7250): 2.29%
max response (HEK293): -8.39%
outcome (HaCat [1]): inactive
max response (KB-3-1): -22.9%
max response (NIH3T3 [2]): 2.57%
outcome (HACAT [3]): inactive
Potency (MCC-13): inactive
Potency (MCC-26): inactive
Potency (MKL-1): inactive
Potency (UISO): inactive
Potency (C33A): inactive
Potency (CASKI): inactive

CCCCN1C[C@H](O)[C@@H](O)[C@H](O)[C@H]1CO
max response (CRL-7250): -12.1%
max response (HEK293): -7.96%
max response (HaCat [1]): -19.6%
max response (KB-3-1): 15.3%
max response (NIH3T3 [2]): -2.42%
Potency (MCC-13): inactive
Potency (MCC-26): inactive
Potency (MKL-1): inactive
Potency (MKL-2): inactive
Potency (UISO): inactive
Potency (WaGa): inactive
Potency (C33A): inactive
Potency (CAOV3): inactive
Potency (CASKI): inactive
Potency (Es-2): inactive
Potency (HeLa): inactive

Cc1c[nH]c2ccccc12
Potency (W2): inactive
outcome (CRL-7250): inactive
max response (HEK293): 2.22%
outcome (HaCat [1]): inactive
max response (KB-3-1): 8.35%
outcome (NIH3T3 [2]): inactive
outcome (HACAT [3]): inactive
Potency (MCC-13): inactive
Potency (MCC-26): inactive
Potency (MKL-2): inactive
outcome (NIH3T3 [4]): inactive
Potency (UISO): inactive
Potency (C33A): inactive
Potency (CASKI): inactive
Potency (Es-2): inactive
Potency (HeLa): inactive

NCc1ccccc1Sc1ccccc1CO
Potency (W2): 4.78 µM (active)
max response (CRL-7250): -5.17%
max response (HEK293): -7.72%
max response (HaCat [1]): -3.87%
max response (KB-3-1): 6.51%
outcome (NIH3T3 [2]): inactive
Potency (MCC-13): inactive
Potency (MCC-26): inactive
Potency (MKL-1): inactive
Potency (MKL-2): inactive
outcome (NIH3T3 [4]): inactive
Potency (UISO): inactive
Potency (C33A): inactive
Potency (CAOV3): inactive
Potency (CASKI): inactive
Potency (Es-2): inactive
Potency (HeLa): inactive
